Rab9 prom act = qHTS Assay for Rab9 Promoter Activators. Huh7 Rab9 promoter-luciferase reporter, luminescence, 24 h. 320,000 tested, 2.8% active. Potency, µM (highest dose often 9.22 µM), for the others: at the top dose activation, negative = inhibition, actives largely listed as activators; note: % of control where 0% means no effect; nearly all actives have a fitted effect of over 60% in size
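Luminescence from Amplite-detected luciferase (10 minutes, ambient) reports Rab9 promoter activation. Before that, stable Rab9-luciferase Huh7 cells (1500/well, reduced-serum OP-MEM I plus 10% FBS) were exposed to compound for 24 hours at 37C.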
SMN2 splice up = qHTS Assay for Enhancers of SMN2 Splice Variant Expression; 210,000 tested, 2.8% active; Potency, µM (highest dose often 46.1 µM), for the others: top-dose activity change, positive = activation, actives largely listed as activators; AID 1458, 2008; HEK293 SMN2-luciferase splicing reporter, luminescence, 30-36 h; note: % of control where 0% means no effect; nearly all actives have a fitted effect of over 55% in size
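HEK293 cells carry an SMN2 […]–luciferase reporter in which exon 7 inclusion puts luciferase in frame. Cells were plated 10-12 h before compound addition, then incubated 30-36 h at 37C. ONE-Glo luminescence was read; sodium butyrate at 4.5 mM final served as control.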
FLuc counter = qHTS profiling assay for firefly luciferase inhibitor/activator using purifed enzyme and Km concentrations of substrates (counterscreen for miR-21 project); 360,000 tested, 6.9% active; purified FLuc, Km substrates, luminescence inhibition; Potency, µM (titrated, usually from 57.5 µM), inactives show at the highest dose activity change, negative = inhibition, usual class: inhibitors; AID 588342, 2011; Luciferin 4-monooxygenase (Photinus pyralis), P08659;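 note: plate controls were vehicle for no effect and reference inhibitor for full effect; nearly all actives have a fitted effect of over 55% in size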
Target sequence (P08659 whole entry, looked up): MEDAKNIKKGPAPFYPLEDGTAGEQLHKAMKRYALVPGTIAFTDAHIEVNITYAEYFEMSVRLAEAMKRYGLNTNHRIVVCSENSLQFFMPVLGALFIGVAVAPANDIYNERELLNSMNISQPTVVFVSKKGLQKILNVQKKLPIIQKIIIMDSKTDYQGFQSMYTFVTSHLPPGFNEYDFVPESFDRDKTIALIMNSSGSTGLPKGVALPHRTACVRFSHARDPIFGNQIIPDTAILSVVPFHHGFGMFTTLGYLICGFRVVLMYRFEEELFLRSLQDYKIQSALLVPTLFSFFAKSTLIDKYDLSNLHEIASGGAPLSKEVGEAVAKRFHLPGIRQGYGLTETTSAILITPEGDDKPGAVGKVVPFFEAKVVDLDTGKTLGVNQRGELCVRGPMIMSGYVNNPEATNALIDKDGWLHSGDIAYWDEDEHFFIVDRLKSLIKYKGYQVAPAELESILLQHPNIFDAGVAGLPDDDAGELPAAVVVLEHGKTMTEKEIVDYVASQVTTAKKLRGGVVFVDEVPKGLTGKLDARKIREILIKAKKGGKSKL
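Purified P. pyralis luciferase (10nM final) with 10uM D-luciferin and 10uM ATP (Km levels) in 50mM Tris acetate pH 7.5, 10mM Mg acetate, 0.01% Tween-20, 0.05% BSA; qHTS 6-point titration, ~60 µM downward; luminescence read.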
ELG1 DNA repair = qHTS screen for small molecules that inhibit ELG1-dependent DNA repair in human embryonic kidney (HEK293T) cells expressing luciferase-tagged ELG1. HEK293T ELG1-luciferase reporter, luminescence, 16 h; DNA damage induced by 5-fluorouridine. Potency, µM (top dose mostly 46.1 µM), for inactives: at the highest dose activity change, negative = inhibition, usual class: inhibitors. 330,000 tested, 2.3% active; note: % is set by controls: 0 for no effect and ±100 for the full control effect; nearly all actives have a fitted effect of over 55% in size
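Cells (2,000 per well) received 5-fluorouridine plus test compound or DMSO and were incubated 16 hr at 37 °C, 5% CO2. Luciferase activity was read by luminescence 30 min after ONE-Glo addition; signal suppression marked inhibition of damage-induced ELG1 function.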
NPC1 prom act = qHTS Assay for NPC1 Promoter Activators; Huh7 NPC1 promoter luciferase reporter, 24 h; Potency, µM (highest dose often 9.22 µM), for inactives: at the highest dose activation, usual class: activators; 320,000 tested, 2.4% active; AID 485313, 2010; note: % of control where 0% means no effect; nearly all actives have a fitted effect of over 60% in size
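Luciferase expression driven by the NPC1 promoter was measured in stably transfected Huh7 cells after a 24 h compound incubation, using a luciferase reagent and a luminescence read.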
ELG1 genotoxic = qHTS screen for small molecules that induce genotoxicity in human embryonic kidney (HEK293T) cells expressing luciferase-tagged ELG1; HEK293T ELG1-luciferase reporter, luminescence, 16 h; Potency, µM (top dose mostly 46 µM), without a hit: at the top dose activity change, positive = activation, most hits filed as activators; 330,000 tested, 1.3% active; AID 504466, 2011; note: % of control where 0% means no effect; nearly all actives have a fitted effect of over 60% in size
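HEK293T cells expressing luciferase-tagged ELG1 were treated with compound or DMSO for 16 hr at 37°C. Luciferase activity was then read after 30 min with ONE-Glo at room temperature; rising signal flags genetic stress.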
Active calls of the source: *; [ ] = another dose, or the depositor's remark. Rows were chosen to be rich in hits. Some 9.2% of all compounds tested hit in one or more screens of this group. Calls come from the whole dose curve; as a rule, active = well fitted curve in the direction sought with a large enough effect; inconclusive = small, poorly fitted or top-dose-only effect, or another doubt; inactive = no such curve, though single readings can be large; an effect the other way counts as inactive or inconclusive. Potency is the fitted concentration of half-maximal effect.

`CCc1ccc(S(=O)(=O)/N=C2\C=C(Nc3cccc(C(=O)O)c3)C(=O)c3ccccc32)cc1` gave Rab9 prom act -6.6%, FLuc counter inconclusive, ELG1 DNA repair inconclusive, NPC1 prom act -16.8% and ELG1 genotoxic -26.2%.
For Cc1c(C(=O)NC2CC2)oc2ccccc12 the results were Rab9 prom act -1.6%, FLuc counter inconclusive, ELG1 DNA repair inconclusive, NPC1 prom act -3.9% and ELG1 genotoxic 1.7%.
`c1csc(-c2noc(COc3ccc4c(c3)CCCC4)n2)c1` gave Rab9 prom act 2.82µM*, SMN2 splice up 12.6µM*, FLuc counter 10.7µM*, ELG1 DNA repair inconclusive, NPC1 prom act 3.98µM* and ELG1 genotoxic 18.4µM*.
COc1ccc(-c2cc(C(=O)Oc3ccc(C)c(C)c3)c3ccccc3n2)cc1 was read as SMN2 splice up -11.5% and FLuc counter inconclusive.
For CCOc1ccc(/C=C/C(=O)c2ccc(-c3ccccc3)cc2)cc1 the results were Rab9 prom act -4.6%, SMN2 splice up -20.4%, FLuc counter -8.3%, ELG1 DNA repair 2.8%, NPC1 prom act 1.6% and ELG1 genotoxic -4.6%.
Screening COc1ccccc1NC(=O)c1ccc(Br)o1 returned Rab9 prom act -5.2%, SMN2 splice up 26.5%, FLuc counter -13.9%, ELG1 DNA repair inconclusive, NPC1 prom act 1.1% and ELG1 genotoxic inconclusive.
For COc1ccc2nc(NC(=O)c3ccccc3[N+](=O)[O-])sc2c1 the results were Rab9 prom act inconclusive, FLuc counter inconclusive, ELG1 DNA repair 22.1%, NPC1 prom act 27.1% and ELG1 genotoxic 5.9%.
Screening CCN1CCN(c2ccc(N=Cc3ccccc3O)cc2)CC1 returned Rab9 prom act 0.8%, SMN2 splice up -1.0%, FLuc counter 21.3µM*, ELG1 DNA repair -13.7%, NPC1 prom act 1.7% and ELG1 genotoxic -1.4%.
For Cn1c(=O)c2c(nc(Sc3ncnn3CC(=O)N3CCOCC3)n2C)n(C)c1=O the results were Rab9 prom act 0.7%, FLuc counter -1.6%, ELG1 DNA repair 0.0%, NPC1 prom act -4.7% and ELG1 genotoxic 0.3%.
Cc1cccc(-n2ncc3c(NC4CCCC4)ncnc32)c1 was read as FLuc counter 3.01µM*.
For CCOC(=O)Nc1nnc(-c2cccc(OC)c2)s1 the results were Rab9 prom act 3.1%, SMN2 splice up inconclusive, FLuc counter inconclusive, ELG1 DNA repair 0.9%, NPC1 prom act 10.5% and ELG1 genotoxic inconclusive.
CCCc1nnc(NC(=O)CC(=O)Nc2ccccc2C(=O)O)s1 was read as Rab9 prom act -1.1%, SMN2 splice up -10.6%, FLuc counter 19µM*, ELG1 DNA repair inconclusive, NPC1 prom act 24.3% and ELG1 genotoxic 0.9%.
Cc1c(CCC(=O)O)c(=O)oc2cc3occ(-c4ccc(Br)cc4)c3cc12 was read as Rab9 prom act -5.5%, FLuc counter 16.9µM*, ELG1 DNA repair -16.8%, NPC1 prom act -6.5% and ELG1 genotoxic 0.1%.
Screening CCN(CC)S(=O)(=O)c1cccc(-c2nnc(SC(C)C(=O)NCCC3=CCCCC3)o2)c1 (centres undefined) returned Rab9 prom act -4.5%, SMN2 splice up -28.1%, FLuc counter 2.7%, ELG1 DNA repair 23.1µM*, NPC1 prom act -1.8% and ELG1 genotoxic -11.4%.
Cc1ccc(C)c(Nc2nnc(-n3nc(C)cc3C)c3ccccc23)c1 was read as SMN2 splice up 4.4% and FLuc counter -2.9%.
`COc1cc(C(CC(=O)NCc2ccccc2Cl)N2Cc3ccccc3C2=O)cc(OC)c1OC` (centres undefined) gave FLuc counter -4.4%.
COc1ccc(/C=N/NC(=O)CCn2c3ccccc3c3ccccc32)cc1O was read as Rab9 prom act -32.2%, SMN2 splice up -8.7%, FLuc counter 10.7µM*, ELG1 DNA repair -18.3%, NPC1 prom act -25.2% and ELG1 genotoxic 4.1%.
`CCOC(=O)c1c(NC(=O)Cn2ccsc2=N)sc(C)c1C` gave Rab9 prom act 8.9%, SMN2 splice up 0.6%, FLuc counter -2.2%, ELG1 DNA repair -8.1%, NPC1 prom act -4.4% and ELG1 genotoxic -2.8%.
`Oc1ccc(/C=N/NC(=S)Nc2cccnc2)c(O)c1` gave Rab9 prom act -17.5%, SMN2 splice up -91.8%, FLuc counter 21.3µM*, ELG1 DNA repair 16.0%, NPC1 prom act -2.1% and ELG1 genotoxic inconclusive.
Cc1ccc(C)c(N2CCN(C(=O)c3ccc4c(Cl)c5c(nc4c3)CCCC5)CC2)c1 was read as SMN2 splice up -7.4% and FLuc counter -0.9%.
O=C(c1cc(Br)ccc1Cl)N1CCN(c2ccccn2)CC1 was read as Rab9 prom act -8.3%, FLuc counter -0.8%, ELG1 DNA repair -2.8%, NPC1 prom act -0.8% and ELG1 genotoxic -7.7%.
CC(C)c1nn2c(=O)cc(COC(=O)c3cccs3)nc2s1 was read as FLuc counter 10.7µM*.
Screening O=C(O)c1cc(C(=O)O)cc(-c2ccc(/C=c3/sc4nc5ccccc5n4c3=O)o2)c1 returned Rab9 prom act -2.4%, SMN2 splice up 6.5%, FLuc counter inconclusive, ELG1 DNA repair -0.4%, NPC1 prom act -5.3% and ELG1 genotoxic 5.3%.
Screening COc1ccc2nc(NC(=O)c3cc(=O)c4cc(C)c(C)cc4o3)sc2c1 returned SMN2 splice up -0.3% and FLuc counter -14.2%.
For Cc1ccc(C(=O)/C=C/c2ccco2)c(O)c1 the results were Rab9 prom act 0.1%, SMN2 splice up 14.9%, FLuc counter 9.53µM*, ELG1 DNA repair inconclusive, NPC1 prom act -2.1% and ELG1 genotoxic inconclusive.
CCC(C)C(=O)Nc1nc2ccc(OC)cc2s1 (centres undefined) was read as Rab9 prom act 2.51µM*, FLuc counter 12µM*, ELG1 DNA repair inconclusive, NPC1 prom act 2.51µM* and ELG1 genotoxic inconclusive.
Screening Cc1cc(C)c(S(=O)(=O)NCc2cccs2)cc1C returned Rab9 prom act -0.8%, FLuc counter -3.9%, ELG1 DNA repair -7.1%, NPC1 prom act 0.9% and ELG1 genotoxic -0.9%.
For Cc1cccc(NC(=O)CSc2nnc(NC(=O)C3CC3)s2)c1C the results were Rab9 prom act 16.3%, FLuc counter 0.5%, ELG1 DNA repair 24.9%, NPC1 prom act -0.7% and ELG1 genotoxic 7.7%.
O=C(O)CCCCn1ccc(=O)[nH]c1=O was read as SMN2 splice up -8.0%[9.22 µM].
